Only some compounds are listed: those with a hit (about 11% of all), similar ones and a draw of the others.
Pf growth 96h: P. falciparum growth inhibition at 96 hours; hit rate 6.9% among 320,000; P. falciparum luciferase reporter growth, 96 h; AID 504834; Potency, µM (doses to about 28.7 µM), inactives show at the highest dose activity change, negative = inhibition, hits mostly inhibitors
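Luminescence readout: decreased luciferase signal marks inhibited growth of reporter-expressing P. falciparum in infected red cells (2% hematocrit, 0.05% parasitemia final), exposed to compound two generations (96 h, 37 C, 5% CO2).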
HCV inh: HCV inhibition | Potency, µM (doses to about 41.8 µM), without a hit: at the highest dose activity change, negative = inhibition, hits mostly inhibitors | hit rate 3.4% among 340,000 | Huh7.5.1 HCVcc-Cre infection, luciferase reporter, 44 h | AID 651820
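Cells seeded at 1,000/well and cultured 4 h, then compounds added followed by HCVcc-Cre virus (~0.5 moi). After 44 h further culture, luciferase substrate was added, plates held 15 min at room temperature, and luminescence read for 15 sec.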
Pf growth 48h: P. falciparum growth inhibition at 48 hours (one generation); P. falciparum luciferase growth in erythrocytes, 48 h; Potency, µM (highest dose often 28.7 µM), inactives show at the highest dose activity change, negative = inhibition, usual class: inhibitors; hit rate 5.9% among 310,000; AID 504832
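Luciferase-expressing parasites in RBCs, 2% Hct / 0.1% parasitemia final; RPMI 1640 + 0.5% Albumax; 37 C, 5% CO2, one generation; luminescence read-out, lower signal = inhibition.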
AMA1-RON2 inh: inhibitors of Plasmodium falciparum AMA1-RON2 interaction. hit rate 0.2% among 360,000. AlphaScreen AMA1-biotinylated RON2 peptide binding. Potency, µM (doses to about 58.2 µM), for inactives: at the top dose activity change, negative = inhibition, hits mostly inhibitors;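 note: 0% = vehicle wells and -100% = peptide control; nearly all actives have a fitted effect of over 45% in size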
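AMA1 (3D7) with his tag at 25 nM final met compounds first, then biotinylated RON2 peptide at 25 nM; detection used donor plus acceptor beads, 10 µg/mL apiece, read by AlphaScreen after 30 min at room temperature.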
An asterisk follows results filed as active; ? = inconclusive; · = no result shown; [ ] = another dose, or the depositor's remark. Calls come from the whole dose curve; as a rule, active = well fitted curve in the direction sought with a large enough effect; inconclusive = small, poorly fitted or top-dose-only effect, or another doubt; inactive = no such curve, though single readings can be large; an effect the other way counts as inactive or inconclusive. Unless noted, % is set by controls: 0 for no effect and ±100 for the full control effect; potency is the fitted concentration of half-maximal effect.

SMILES	Pf growth 96h	HCV inh	Pf growth 48h	AMA1-RON2 inh
COc1ccccc1OCCn1cc(C(=O)c2ccco2)c2ccccc21	?	?	11.7µM*	21.7%
O=[N+]([O-])c1ccc(Sc2nccn2Cc2ccccc2)c([N+](=O)[O-])c1	?	?	0.0%	-14.3%
O=C(Cn1c(=O)oc2cc(S(=O)(=O)N3CCCC3)ccc21)NCc1ccc(F)cc1	6.57µM*	2.9%	·	7.8%
Cc1ccc(S(=O)(=O)N2CCC(C(=O)OCCOc3cccc(C)c3)CC2)cc1	21.7%	16.8%	-7.7%	4.2%
COc1ccc(CCNC(=O)/C=C/c2ccco2)cc1	-13.9%	-5.3%	-6.6%	-0.3%
CC(c1ccccc1)n1cnc2ccccc2c1=O (stereo unspecified)	-101.7%	10.4%	-17.0%	3.2%
CC(Cc1cccs1)NC(=O)Nc1ccccc1 (stereo unspecified)	2.94µM*	-6.6%	41.9%	-2.6%
COC(=O)c1ccccc1NC(=O)Cn1nc2n(C)c3ccccc3n2c(=O)c1=O	4.2%	13.2%	-6.8%	·
CCOc1ccc(/C=N/NC(=O)c2ccccc2O)cc1CN1CC2CC(C1)c1cccc(=O)n1C2 (stereo unspecified)	13.1µM*	2.3%	?	37.9%
CC(C)(C)NC(=O)N1CCN(c2nc3ccc(Cl)cc3s2)CC1	39.3%	12.6µM*	5.2%[0.00184 µM]	2.5%
CC(=O)Nc1sc2c(c1C(c1ccccc1Cl)N1CCN(CCO)CC1)CCCC2 (stereo unspecified)	?	11.2µM*	?	-12.5%
NC(=O)C1CCCN(CC(=O)Nc2cc(S(=O)(=O)N3CCOCC3)ccc2N2CCCC2)C1 (stereo unspecified)	?	18.7%	-6.0%	89.3%
CCN(CC)CCn1c(=N)n(CC(O)c2ccc(OC)c(OC)c2)c2ccccc21 (stereo unspecified)	3.5%	-12.1%	9.28µM*	7.4%
Cc1nc2ccccc2c(=O)n1NC(=O)c1cccc([N+](=O)[O-])c1	?	-0.8%	-24.4%	6.9%
COc1cccc(CN2CCNC(=O)C2CC(=O)N(C)Cc2cnccn2)c1OC (stereo unspecified)	6.4%	-15.5%	16.3%	19.7%
CN(C)C(=O)CNc1ccn2nc(-c3cccc(Cl)c3)cc2n1	·	·	·	3.0%
CC(C)NC(=S)N/N=C/C1=CCC2CC1C2(C)C (stereo unspecified)	?	?	13.1µM*	22.3%
CCCCn1nc2cc(C(=O)NC3CCCc4ccccc43)ccc2c1OCC (stereo unspecified)	?	1.78µM*	-27.8%	-7.9%
Cn1c(CN2CCCCC2)nc2cc(NC(=O)c3ccc(F)cc3)ccc21	?	10µM*	24.7%	53.0%
Cc1ccsc1C1Nc2ccc3ncccc3c2C2=C1C(=O)CCC2 (stereo unspecified)	4.65µM*	-11.9%	10.4µM*	10.5%
O=C(COc1ccccc1Cl)Nc1ccc(CN2CCOCC2)cc1	50.5%	12.6µM*	-0.4%	5.0%
COCCN(C(=O)CSCc1ccccc1)c1c(N)n(Cc2ccccc2)c(=O)[nH]c1=O	16.0%	6.3%	7.0%	-2.0%
Cc1sc2ncnc(Sc3nnnn3-c3ccccc3)c2c1C	34.6%	?	4.65µM*	5.4%
CCOC(=O)C1=CCN(S(=O)(=O)c2ccc(C)cc2)C1c1cccc(F)c1 (stereo unspecified)	·	·	·	24.6%
COc1cc(/C=N/NC(=O)c2ccc(N(C)S(=O)(=O)c3ccccc3)cc2)cc(OC)c1OC	?	?	-1.9%	25.4%
SMILES	Pf growth 96h	HCV inh	Pf growth 48h	AMA1-RON2 inh
CN(CCO)C(=O)CCC(=O)Nc1ccc(S(N)(=O)=O)cc1	?	9.8%	31.9%	-7.9%
O=c1oc2ccccc2c(O)c1CN1CCCCC1	14.7µM*	11.9%	34.8%	24.5%
CC(C)c1oc(=O)cc2c1[C@@H](O)[C@H]1OC(=O)[C@@]3(C)CC[C@@H](O)[C@@]2(C)C13 (stereo partly specified)	2.62µM*	?	2.94µM*	5.8%
CC12CCC(=O)N1C(C(=O)Nc1ccc(S(=O)(=O)N3CCCCC3)cc1)CS2 (stereo unspecified)	0.2%	13.1%	?	-3.4%
N/C(=N\OC(=O)Cc1ccc(-c2ccccc2)cc1)c1ccncc1	6.5%	7.1%	?	-1.4%
Cn1c(=O)c2c(nc(CN3CCN(C(c4ccccc4)c4ccccc4)CC3)n2CC(N)=O)n(C)c1=O	?	19.9%	·	19.1%
OC(CCN1CCCCC1)c1ccc(-c2ccccc2)cc1 (stereo unspecified)	4.65µM*	?	·	13.9%
COc1ccc(Cl)cc1NC(=O)C(C)N(C)Cc1ccc(C(F)(F)F)cc1 (stereo unspecified)	2.08µM*	14.1µM*	7.38µM*	-10.2%
C/C(=N/Nc1nc(-c2ccccc2)cc(-c2ccccc2)n1)c1ccc(N)cc1	?	-17.4%	?	·
C/C=C(\C)C(=O)NCCN1C2=NC[C@@H](C)N2C[C@H]1Cc1ccc(O)cc1	50.0%	-11.2%	50.5%	5.8%
C#CCOCCOCCOCCNc1nc(N2CCN(C(=O)[C@H](Cc3cc4ccccc4[nH]3)n3cc([C@@H](N)Cc4ccc(O)cc4)nn3)CC2)nc(N2CCN(C(=O)[C@H](Cc3cc4ccccc4[nH]3)n3cc([C@@H](N)CC(C)C)nn3)CC2)n1	10.4µM*	43.0%	13.1µM*	?
O=C(Nc1cc(Sc2ccccn2)cc([N+](=O)[O-])c1)c1cccc(Cl)c1	20.4%	8.91µM*	9.28µM*	-2.9%[11.6 µM]
O=C(Nc1ccncc1)Nc1ccc(Cl)cc1	27.6%	8.3%	5.22µM*	7.0%
COc1cc2cc(-c3ccc(OC)c(OC)c3C)nc(N)c2cc1OC	·	17.8µM*	·	-3.3%
NC(=O)c1cccc(-c2cc(Nc3ccc(OC(F)(F)F)cc3)ncn2)c1	14.7µM*	?	13.1µM*	5.5%
O=S(=O)(c1ccc(F)c(F)c1F)N1CCN(C(=S)Nc2ccccc2)CC1	?	-16.3%	2.33µM*	-4.7%
Cc1cc(C)n2ncc(C(=O)O)c2n1	27.1%	10.0%	14.7%	-5.0%
CC1CCN(C(=O)C2CCN(C(=O)c3cc4sccc4n3Cc3ccc(F)cc3)CC2)CC1	30.8%	-27.7%	?	17.0%
CCOC(=O)c1cnc2ccc(OCC)cc2c1N1CCN(c2ccccc2OC)CC1	36.0%	?	·	-15.3%
COCCn1c(-c2ccc(OC)cc2)cnc1SCC(=O)Nc1cccc2ccccc12	1.65µM*	-6.4%	?	?
CC1=NN(C(N)=S)C(=O)C1N=Nc1ccc(Br)cc1 (stereo unspecified)	?	-7.8%	9.28µM*	38.0%
COc1ccc(N=Nc2ccc(N)nc2N)cc1	210.0%	-0.9%	219.2%	?

High-throughput results as filed in PubChem BioAssay.
